PubChem BioAssay (Tox21)
Results filed as inconclusive are left out. Entries that show only a call come without a potency. The source made the active and inactive calls. Calls follow the shape of the dose curve; as a rule, active = well fitted inhibition curve with a large enough effect in the repeat runs; inconclusive = weak or mixed curves; inactive = flat fitted curve, though single readings scatter.

Test: qHTS assay to identify small molecule HDAC inhibitors (AID 1259364); also: top concentration of the series differs between compounds; nearly all actives have a fitted effect of over 45% in size
Conditions: HCT-116 HDAC-Glo I/II luminescence, 2 h; series mostly up to 92.4 µM
Excerpt: U.S. Tox21 Program National Center for Advancing Translational Sciences [NCATS] NIH Chemical Genomics Center [NCGC] U.S. Environmental Protection Agency [EPA] National Institutes of Environmental Health Sciences [NIEHS] National Toxicology Program [NTP] U.S. Food and Drug Administration [FDA] Tox21 Assay Overview: Histone deacetylases (HDACs) are a group of epigenetic enzymes that regulate gene expression by histone deacetylation. HDACs are capable of introducing epigenetic modifications and such aberrations contribute to the onset and progression of several human diseases, thus making HDACs a popular therapeutic target. For identifying endogenous class I/II HDAC inhibitors a homogenous, luminogenic HDAC I/II cell based assay was used to measure the relative activity of class I and II HDACs from cells. Wild type HCT-116 cells were used to screen Tox21 libraries for identifying class I/II HDAC inhibitors.
Tox21 Assay Protocol Summary: HCT-116 cells were dispensed at 1,500 per well in 5uL of culture medium into white solid bottom 1536-well plates (Greiner Bio-One, Monroe, NC) using a Multidrop Combi (Thermo Scientific, Waltham, MA) dispenser. The assay plates were incubated at 37 C and 5% CO2 for an overnight, and then 23nL of compounds dissolved in DMSO and positive control were transferred using a Pintool station (Wako, San Diego, CA). The assay plates were incubated at 37C and 5% CO2 for 2hr. After compound treatment, 4uL of HDAC-Glo reagent (Promega Corporation, Madison, WI) was added to each well of the assay plates using Flying Reagent Dispenser (FRD, Aurora Discovery, San Diego, CA) and incubated the assay plates at room temperature for 30min. The luminescence signal was quantified using a ViewLux plate reader (Perkin Elmer, Shelton, CT).

| Compound | Potency | activity change, negative = inhibition |
| --- | --- | --- |
| NC(=O)NNC(N)=O | inactive | – |
| Cc1oc(=O)oc1CN1CCN(c2cc3c(cc2F)c(=O)c(C(=O)O)c2n3C(C)S2)CC1 (stereo not given) | inactive | – |
| OCCCCCCCl | inactive | – |
| CC(=O)Nc1ccc(C)cc1 | inactive | – |
| CC(=O)OC[C@H]1O[C@@H](OC(C)=O)[C@H](OC(C)=O)[C@@H]1OC(C)=O | inactive | – |
| Cc1cccc(NC(=S)N(C)C)c1 | inactive | – |
| CCNC(=O)NCCCOc1cccc(CN2CCCCC2)c1 | inactive | – |
| C=CC(C)(O)CC/C=C(\C)CC (stereo not given) | inactive | – |
| CCCCCC1Nc2cc(C(F)(F)F)c(S(N)(=O)=O)cc2S(=O)(=O)N1 (stereo not given) | inactive | – |
| O=CN1CCOCC1 | inactive | – |
| CCc1nccnc1C | inactive | – |
| C=CCOCC(O)CCl (stereo not given) | inactive | – |
| Cc1cccc(Nc2ccncc2S(=O)(=O)NC(=O)NC(C)C)c1 | inactive | – |
| CCCCCCCCCOCC1CO1 (stereo not given) | inactive | – |
| FC(F)(F)c1ccc(Cl)cc1Cl | inactive | – |
| CCCCCCCCCCCCCCCCI | – | 1.82% [at 19 µM] (inactive) |
| CC(C)COC(=O)/C=C/c1ccccc1 | inactive | – |
| CCCC(C)CC (stereo not given) | inactive | – |
| CCN(CC)C(=O)C1CN2CCc3cc(OC)c(OC)cc3C2CC1OC(C)=O (stereo not given) | inactive | – |
| C[C@H]1O[C@H](O[C@H]2[C@H](O)[C@@H](O)[C@@H](O[C@H]3[C@H](O)[C@@H](O)[C@H](O)O[C@@H]3CO)O[C@@H]2CO)[C@H](O)[C@@H](O)[C@@H]1N[C@H]1C=C(CO)[C@@H](O)[C@H](O)[C@H]1O | inactive | – |

| Compound | Potency | activity change, negative = inhibition |
| --- | --- | --- |
| COc1ccc(N=Nc2cc(C)c(N=Nc3ccc(S(=O)(=O)O)cc3)cc2OC)cc1 | inactive | – |
| COc1ccc(NS(=O)(=O)c2ccc(N)cc2)nn1 | inactive | – |
| O=C(O)/C=C/c1ccccc1 | inactive | – |
| CCCCC(=O)N(C)C | inactive | – |
| O=S(=O)(O)CCO | inactive | – |
| CC(C)(C)c1ccc(C=O)cc1 | inactive | – |
| CO/N=C(/C(=O)N[C@@H]1C(=O)N2C(C(=O)O)=C(Cn3nnc(C)n3)CS[C@H]12)c1csc(N)n1 | inactive | – |
| C=CCOCC(CO)(COCC=C)COCC=C | inactive | – |
| CCC(CO)CO | inactive | – |
| C=CCOc1c(Br)cc(Br)cc1Br | inactive | – |
| CCCCCCCCCCCCC | inactive | – |
| C[N+](C)(C)CC(O)CCl (stereo not given) | inactive | – |
| CC(=O)OC(C)(C)Cc1ccccc1 | inactive | – |
| Nc1ccc(C(=O)OCC(O)CO)cc1 (stereo not given) | inactive | – |
| CCOC(=O)C(=O)c1csc(NC=O)n1 | inactive | – |
| CN=C(NC#N)NCCSCc1csc(N=C(N)N)n1 | inactive | – |
| CCC(O)C(C)(C)C (stereo not given) | inactive | – |
| Nc1cc(S(=O)(=O)O)ccc1S(=O)(=O)O | inactive | – |
| Nc1cc(C(=O)O)ccc1Cl | inactive | – |
| O=C1CC[C@H](C(=O)N2CCCCC2)N1 | inactive | – |
